# Measurements taken from ChEMBL document CHEMBL1961873, “Compounds: GSK PKIS; Assays: Nanosyn kinase panel” (2012).
# How the values were obtained:
# [1] = molecular target: Sphingosine kinase 1 (Homo sapiens) (UniProt Q9NYA1); conditions: at 1 µM;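 also: mean SPHK1 inhibition value reported from the GSK PKIS kinase panel screen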
# [2] = molecular target: T1, Sphingosine kinase 2 (Homo sapiens) (UniProt Q9NRA0); conditions: at 0.1 µM
# T1 sequence (whole entry): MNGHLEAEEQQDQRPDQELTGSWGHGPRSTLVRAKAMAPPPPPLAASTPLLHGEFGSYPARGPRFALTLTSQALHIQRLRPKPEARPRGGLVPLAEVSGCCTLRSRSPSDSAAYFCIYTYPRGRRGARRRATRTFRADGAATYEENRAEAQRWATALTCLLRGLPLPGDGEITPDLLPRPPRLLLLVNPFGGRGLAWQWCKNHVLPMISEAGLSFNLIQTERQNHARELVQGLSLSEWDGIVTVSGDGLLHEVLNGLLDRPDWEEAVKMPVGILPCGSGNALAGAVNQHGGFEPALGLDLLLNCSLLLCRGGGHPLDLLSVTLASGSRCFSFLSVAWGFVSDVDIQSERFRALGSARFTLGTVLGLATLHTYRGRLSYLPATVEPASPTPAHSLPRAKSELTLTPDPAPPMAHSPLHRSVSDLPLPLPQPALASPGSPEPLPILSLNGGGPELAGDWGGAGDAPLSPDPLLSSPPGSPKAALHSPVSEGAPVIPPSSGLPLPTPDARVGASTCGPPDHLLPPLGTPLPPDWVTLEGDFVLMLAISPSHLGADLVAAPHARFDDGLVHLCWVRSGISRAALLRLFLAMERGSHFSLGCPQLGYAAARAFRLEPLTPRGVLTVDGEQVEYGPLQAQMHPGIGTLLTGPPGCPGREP
# [3] = molecular target: T1, Sphingosine kinase 2 (Homo sapiens); conditions: at 1 µM
# [4] = molecular target: Casein kinase II subunit alpha (Homo sapiens) (UniProt P68400); conditions: at 0.1 µM
# [5] = molecular target: Casein kinase II subunit alpha (Homo sapiens) (UniProt P68400); conditions: at 1 µM
# [6] = molecular target: T2, Inhibitor of nuclear factor kappa-B kinase subunit alpha (Homo sapiens) (UniProt O15111); conditions: at 0.1 µM
# T2 sequence (whole entry): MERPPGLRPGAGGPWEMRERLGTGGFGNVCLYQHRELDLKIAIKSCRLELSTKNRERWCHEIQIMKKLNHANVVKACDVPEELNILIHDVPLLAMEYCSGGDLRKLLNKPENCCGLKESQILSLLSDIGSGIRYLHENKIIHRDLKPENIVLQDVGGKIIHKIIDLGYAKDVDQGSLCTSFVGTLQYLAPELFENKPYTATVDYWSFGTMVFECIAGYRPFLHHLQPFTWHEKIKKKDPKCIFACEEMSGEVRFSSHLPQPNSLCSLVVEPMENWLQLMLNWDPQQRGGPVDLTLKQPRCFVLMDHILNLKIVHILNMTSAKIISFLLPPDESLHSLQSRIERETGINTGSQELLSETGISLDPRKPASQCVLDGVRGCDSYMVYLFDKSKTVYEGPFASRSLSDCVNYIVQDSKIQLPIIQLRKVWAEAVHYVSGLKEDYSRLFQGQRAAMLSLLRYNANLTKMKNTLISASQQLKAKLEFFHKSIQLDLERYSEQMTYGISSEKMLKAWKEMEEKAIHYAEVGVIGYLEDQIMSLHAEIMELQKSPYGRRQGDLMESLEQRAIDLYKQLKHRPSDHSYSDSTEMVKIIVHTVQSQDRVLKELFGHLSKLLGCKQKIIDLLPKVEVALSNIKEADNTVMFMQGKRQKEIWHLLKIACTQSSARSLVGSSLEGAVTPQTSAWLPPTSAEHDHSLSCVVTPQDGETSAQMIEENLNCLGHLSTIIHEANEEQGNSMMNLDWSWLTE
# [7] = molecular target: T2, Inhibitor of nuclear factor kappa-B kinase subunit alpha (Homo sapiens); conditions: at 1 µM
# [8] = molecular target: T3, Inhibitor of nuclear factor kappa-B kinase subunit beta (Homo sapiens) (UniProt O14920); conditions: at 0.1 µM
# T3 sequence (whole entry): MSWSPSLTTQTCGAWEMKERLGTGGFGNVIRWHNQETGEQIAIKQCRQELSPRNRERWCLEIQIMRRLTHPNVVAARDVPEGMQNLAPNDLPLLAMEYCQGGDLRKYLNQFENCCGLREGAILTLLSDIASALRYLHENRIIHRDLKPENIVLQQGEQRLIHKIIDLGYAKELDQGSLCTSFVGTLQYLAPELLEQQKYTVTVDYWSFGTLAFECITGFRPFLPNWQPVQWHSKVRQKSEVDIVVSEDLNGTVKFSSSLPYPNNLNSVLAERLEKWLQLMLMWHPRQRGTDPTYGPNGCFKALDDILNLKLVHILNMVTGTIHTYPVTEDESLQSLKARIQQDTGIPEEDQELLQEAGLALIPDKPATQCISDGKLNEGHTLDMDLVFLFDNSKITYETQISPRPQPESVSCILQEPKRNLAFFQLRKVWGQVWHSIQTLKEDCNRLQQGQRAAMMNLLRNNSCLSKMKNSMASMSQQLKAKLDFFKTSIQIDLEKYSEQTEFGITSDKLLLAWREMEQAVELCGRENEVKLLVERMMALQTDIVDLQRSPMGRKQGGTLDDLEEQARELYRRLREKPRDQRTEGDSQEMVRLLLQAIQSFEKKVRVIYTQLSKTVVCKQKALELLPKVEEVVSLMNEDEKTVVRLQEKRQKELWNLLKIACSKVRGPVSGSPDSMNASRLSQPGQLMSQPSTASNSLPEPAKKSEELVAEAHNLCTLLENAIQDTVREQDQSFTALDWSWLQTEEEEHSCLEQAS
# [9] = molecular target: T3, Inhibitor of nuclear factor kappa-B kinase subunit beta (Homo sapiens); conditions: at 1 µM
# [10] = molecular target: T4, Inhibitor of nuclear factor kappa-B kinase subunit epsilon (Homo sapiens) (UniProt Q14164); conditions: at 0.1 µM
# T4 sequence (whole entry): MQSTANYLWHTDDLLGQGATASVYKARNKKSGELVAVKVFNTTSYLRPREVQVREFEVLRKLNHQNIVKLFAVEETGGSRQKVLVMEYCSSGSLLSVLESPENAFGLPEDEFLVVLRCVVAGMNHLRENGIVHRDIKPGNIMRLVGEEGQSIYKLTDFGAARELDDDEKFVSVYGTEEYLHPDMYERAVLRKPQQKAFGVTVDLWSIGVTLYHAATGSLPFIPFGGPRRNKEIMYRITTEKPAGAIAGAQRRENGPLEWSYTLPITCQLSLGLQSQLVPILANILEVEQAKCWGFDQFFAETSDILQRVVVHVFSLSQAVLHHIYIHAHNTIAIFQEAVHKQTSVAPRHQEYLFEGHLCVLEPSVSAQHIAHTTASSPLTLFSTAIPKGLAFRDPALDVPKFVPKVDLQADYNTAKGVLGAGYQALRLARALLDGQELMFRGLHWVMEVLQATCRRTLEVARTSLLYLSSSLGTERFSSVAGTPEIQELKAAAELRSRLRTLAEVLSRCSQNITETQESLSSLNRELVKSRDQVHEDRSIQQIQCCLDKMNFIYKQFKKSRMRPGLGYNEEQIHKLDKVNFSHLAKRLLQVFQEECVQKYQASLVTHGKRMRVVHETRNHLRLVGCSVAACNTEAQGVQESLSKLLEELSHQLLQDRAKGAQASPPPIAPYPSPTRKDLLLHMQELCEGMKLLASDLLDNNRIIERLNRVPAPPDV
# [11] = molecular target: T4, Inhibitor of nuclear factor kappa-B kinase subunit epsilon (Homo sapiens); conditions: at 1 µM
# [12] = molecular target: T5, Serine/threonine-protein kinase Nek1 (Homo sapiens) (UniProt Q96PY6); conditions: at 0.1 µM
# T5 sequence (whole entry): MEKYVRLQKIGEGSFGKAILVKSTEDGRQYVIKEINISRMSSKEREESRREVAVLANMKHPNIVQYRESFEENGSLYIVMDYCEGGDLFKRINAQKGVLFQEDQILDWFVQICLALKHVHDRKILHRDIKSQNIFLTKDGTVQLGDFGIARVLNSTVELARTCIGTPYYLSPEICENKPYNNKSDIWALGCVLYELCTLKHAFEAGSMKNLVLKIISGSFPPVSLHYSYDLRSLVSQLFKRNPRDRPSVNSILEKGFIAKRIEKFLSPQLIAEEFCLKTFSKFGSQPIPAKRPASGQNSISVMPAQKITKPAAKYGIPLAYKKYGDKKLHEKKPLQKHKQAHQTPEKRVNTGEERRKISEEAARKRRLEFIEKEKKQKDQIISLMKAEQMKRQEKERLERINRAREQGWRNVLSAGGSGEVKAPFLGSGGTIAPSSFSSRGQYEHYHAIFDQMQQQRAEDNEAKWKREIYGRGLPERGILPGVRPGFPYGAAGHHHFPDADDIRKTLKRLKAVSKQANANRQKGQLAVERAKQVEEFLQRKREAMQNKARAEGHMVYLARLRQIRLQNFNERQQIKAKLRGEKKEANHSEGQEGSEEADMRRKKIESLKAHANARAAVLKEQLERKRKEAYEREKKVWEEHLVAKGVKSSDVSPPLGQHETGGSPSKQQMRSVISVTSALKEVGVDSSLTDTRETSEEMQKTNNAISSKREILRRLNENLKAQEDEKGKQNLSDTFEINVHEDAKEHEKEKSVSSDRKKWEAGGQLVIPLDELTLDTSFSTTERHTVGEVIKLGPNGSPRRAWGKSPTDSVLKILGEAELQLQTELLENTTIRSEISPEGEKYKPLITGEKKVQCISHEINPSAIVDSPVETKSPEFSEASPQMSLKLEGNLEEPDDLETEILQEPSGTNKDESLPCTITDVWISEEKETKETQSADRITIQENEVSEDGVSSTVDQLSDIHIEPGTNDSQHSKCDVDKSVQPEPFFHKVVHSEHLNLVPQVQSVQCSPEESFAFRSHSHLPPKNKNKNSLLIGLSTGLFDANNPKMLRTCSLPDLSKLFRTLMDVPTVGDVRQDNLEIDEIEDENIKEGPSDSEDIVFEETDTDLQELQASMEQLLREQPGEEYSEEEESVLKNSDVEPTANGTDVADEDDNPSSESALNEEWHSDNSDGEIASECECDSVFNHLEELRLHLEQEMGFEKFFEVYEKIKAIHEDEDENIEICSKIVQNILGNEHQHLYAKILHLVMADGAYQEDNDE
# [13] = molecular target: T5, Serine/threonine-protein kinase Nek1 (Homo sapiens); conditions: at 1 µM
# [14] = molecular target: T6, Serine/threonine-protein kinase Nek2 (Homo sapiens) (UniProt P51955); conditions: at 0.1 µM
# T6 sequence (whole entry): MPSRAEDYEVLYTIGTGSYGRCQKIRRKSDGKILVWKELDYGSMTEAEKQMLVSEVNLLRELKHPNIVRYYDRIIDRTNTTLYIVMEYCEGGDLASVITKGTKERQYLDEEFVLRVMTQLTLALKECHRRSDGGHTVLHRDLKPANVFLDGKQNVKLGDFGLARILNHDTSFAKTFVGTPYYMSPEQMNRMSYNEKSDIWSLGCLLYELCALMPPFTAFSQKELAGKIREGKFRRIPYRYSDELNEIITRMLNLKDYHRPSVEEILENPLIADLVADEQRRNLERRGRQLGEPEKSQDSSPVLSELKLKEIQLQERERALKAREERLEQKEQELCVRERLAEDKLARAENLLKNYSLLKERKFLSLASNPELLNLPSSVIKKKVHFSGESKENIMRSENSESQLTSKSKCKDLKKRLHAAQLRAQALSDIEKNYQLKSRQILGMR
# [15] = molecular target: T6, Serine/threonine-protein kinase Nek2 (Homo sapiens); conditions: at 1 µM
# [16] = molecular target: Serine/threonine-protein kinase Nek6 (Homo sapiens) (UniProt Q9HC98); conditions: at 0.1 µM
# [17] = molecular target: Serine/threonine-protein kinase Nek6 (Homo sapiens) (UniProt Q9HC98); conditions: at 1 µM
# [18] = molecular target: Serine/threonine-protein kinase Nek7 (Homo sapiens) (UniProt Q8TDX7); conditions: at 0.1 µM
# [19] = molecular target: Serine/threonine-protein kinase Nek7 (Homo sapiens) (UniProt Q8TDX7); conditions: at 1 µM
# [20] = molecular target: T7, Serine/threonine-protein kinase Nek9 (Homo sapiens) (UniProt Q8TD19); conditions: at 0.1 µM;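 also: reported value is the mean percent inhibition of NEK9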
# T7 sequence (whole entry): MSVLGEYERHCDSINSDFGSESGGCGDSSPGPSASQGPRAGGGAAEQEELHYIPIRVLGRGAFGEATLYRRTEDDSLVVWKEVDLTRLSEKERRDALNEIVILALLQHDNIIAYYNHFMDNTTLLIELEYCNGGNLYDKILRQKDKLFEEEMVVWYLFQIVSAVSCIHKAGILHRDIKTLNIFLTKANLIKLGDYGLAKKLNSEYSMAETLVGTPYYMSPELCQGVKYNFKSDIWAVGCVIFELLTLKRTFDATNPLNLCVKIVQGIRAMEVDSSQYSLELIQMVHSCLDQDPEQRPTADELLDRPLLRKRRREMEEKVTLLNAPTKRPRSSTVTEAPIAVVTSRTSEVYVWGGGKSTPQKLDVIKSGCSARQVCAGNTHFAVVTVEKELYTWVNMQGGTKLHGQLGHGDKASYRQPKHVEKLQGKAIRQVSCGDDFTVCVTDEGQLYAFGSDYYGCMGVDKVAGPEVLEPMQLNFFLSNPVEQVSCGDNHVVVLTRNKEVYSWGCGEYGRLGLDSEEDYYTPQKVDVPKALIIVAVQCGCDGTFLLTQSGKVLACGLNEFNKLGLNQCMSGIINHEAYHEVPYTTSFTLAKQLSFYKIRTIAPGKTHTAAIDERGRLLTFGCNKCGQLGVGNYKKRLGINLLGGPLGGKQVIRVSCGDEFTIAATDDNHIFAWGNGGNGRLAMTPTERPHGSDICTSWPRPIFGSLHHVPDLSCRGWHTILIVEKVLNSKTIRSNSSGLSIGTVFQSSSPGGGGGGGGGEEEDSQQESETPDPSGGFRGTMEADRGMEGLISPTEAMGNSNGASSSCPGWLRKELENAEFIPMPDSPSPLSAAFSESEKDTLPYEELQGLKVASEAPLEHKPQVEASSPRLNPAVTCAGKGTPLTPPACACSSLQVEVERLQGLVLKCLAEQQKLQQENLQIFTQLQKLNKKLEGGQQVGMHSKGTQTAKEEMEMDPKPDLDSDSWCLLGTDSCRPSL
# Sequence of Serine/threonine-protein kinase Nek7 (Homo sapiens) (Q8TDX7 whole entry, looked up): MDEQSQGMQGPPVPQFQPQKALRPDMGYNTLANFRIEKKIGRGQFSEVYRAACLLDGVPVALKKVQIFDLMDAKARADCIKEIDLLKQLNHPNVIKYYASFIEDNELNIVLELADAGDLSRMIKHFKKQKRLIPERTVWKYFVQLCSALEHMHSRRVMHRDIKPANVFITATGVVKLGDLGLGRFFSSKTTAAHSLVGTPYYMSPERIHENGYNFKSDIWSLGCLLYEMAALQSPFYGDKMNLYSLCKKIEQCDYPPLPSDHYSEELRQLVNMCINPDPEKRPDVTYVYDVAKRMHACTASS
# Sequence of Serine/threonine-protein kinase Nek6 (Homo sapiens) (Q9HC98 whole entry): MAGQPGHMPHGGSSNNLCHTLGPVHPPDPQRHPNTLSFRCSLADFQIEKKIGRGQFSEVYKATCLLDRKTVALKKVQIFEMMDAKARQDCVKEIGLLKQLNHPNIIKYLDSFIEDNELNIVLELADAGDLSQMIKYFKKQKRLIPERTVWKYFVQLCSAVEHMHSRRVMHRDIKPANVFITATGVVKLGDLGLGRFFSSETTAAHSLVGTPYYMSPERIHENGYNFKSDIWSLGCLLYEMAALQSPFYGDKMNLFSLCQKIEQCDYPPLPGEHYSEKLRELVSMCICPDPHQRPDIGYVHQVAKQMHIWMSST
# Sequence of Casein kinase II subunit alpha (Homo sapiens) (P68400 whole entry, looked up): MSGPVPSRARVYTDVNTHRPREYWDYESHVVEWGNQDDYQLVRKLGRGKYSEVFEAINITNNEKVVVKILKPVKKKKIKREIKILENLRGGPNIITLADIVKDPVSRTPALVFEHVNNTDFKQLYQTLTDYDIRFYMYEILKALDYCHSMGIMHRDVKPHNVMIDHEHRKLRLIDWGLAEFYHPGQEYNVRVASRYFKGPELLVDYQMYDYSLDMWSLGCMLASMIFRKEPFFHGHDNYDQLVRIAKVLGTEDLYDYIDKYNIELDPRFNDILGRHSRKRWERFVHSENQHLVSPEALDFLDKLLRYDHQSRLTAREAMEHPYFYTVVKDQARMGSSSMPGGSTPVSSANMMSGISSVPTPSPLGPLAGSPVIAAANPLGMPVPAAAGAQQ
# Sequence of Sphingosine kinase 1 (Homo sapiens) (Q9NYA1 whole entry): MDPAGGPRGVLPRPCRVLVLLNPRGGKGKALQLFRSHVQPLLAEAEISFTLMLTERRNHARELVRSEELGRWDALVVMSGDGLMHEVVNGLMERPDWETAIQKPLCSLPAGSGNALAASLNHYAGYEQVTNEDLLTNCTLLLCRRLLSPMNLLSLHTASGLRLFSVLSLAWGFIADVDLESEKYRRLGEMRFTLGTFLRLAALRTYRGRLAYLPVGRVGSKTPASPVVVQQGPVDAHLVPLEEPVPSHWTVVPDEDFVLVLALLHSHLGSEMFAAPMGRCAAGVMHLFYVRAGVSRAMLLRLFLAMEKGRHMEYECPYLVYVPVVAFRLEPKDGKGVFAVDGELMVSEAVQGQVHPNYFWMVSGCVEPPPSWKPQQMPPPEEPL
Structure (SMILES),inhibition [1] [%],inhibition [2] [%],inhibition [3] [%],inhibition [4] [%],inhibition [5] [%],inhibition [6] [%],inhibition [7] [%],inhibition [8] [%],inhibition [9] [%],inhibition [10] [%],inhibition [11] [%],inhibition [12] [%],inhibition [13] [%],inhibition [14] [%],inhibition [15] [%],inhibition [16] [%],inhibition [17] [%],inhibition [18] [%],inhibition [19] [%],inhibition [20] [%]
COc1cccc(-n2cnc3c(N/N=C/c4ccncc4)ncnc32)c1,0.02,0.58,-0.25,0.97,10.8,0.84,-1.74,1.12,3.32,3.81,4.51,0,9.07,-1.74,-1.3,2.37,2.69,-0.81,-2.76,0.98
CCS(=O)(=O)c1ccc(OC)c(Nc2ncc(-c3cccc(-c4ccccc4F)c3)o2)c1,0.74,0.06,-2.48,1.79,4.95,3.18,3.18,0.01,-1.42,-1.02,0.08,1.03,1.67,0.99,-0.68,1.36,-2.09,1.63,-0.61,-0.87
